The results in this text go back to PubChem BioAssay (NCI).

The panel holds about 83,000 compounds, 20% with a hit somewhere; the sample as a whole holds those more often.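 In brief: 96-well plates, 48 h treatment, single concentration, percent growth endpoint.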 Unmarked numbers belong to inactive results. Calls of active or inactive are those of the source. The calls were made as follows: active = growth percent below 10; inactive = the rest.

Among the test systems are SK-MEL-2 melanoma; EKVX NSCLC; SN12C renal; UO-31 renal; TK-10 renal; ACHN renal; CAKI-1 renal; CCRF-CEM leukemia; MOLT-4 leukemia; RPMI-8226 leukemia; OVCAR-8 ovarian; OVCAR-5 ovarian; OVCAR-4 ovarian; SK-OV-3 ovarian; IGROV1 ovarian; HS 578T breast; NCI/ADR-RES ovarian; OVCAR-3 ovarian; A498 renal; SR leukemia.
Holding throughout (test): NCI-60 one-dose screen, 48 h (100 = growth as untreated, 0 = no growth, -100 = all killed)
Holding throughout (details): 10 µM unless noted

Turning to `COc1ccc(C(=O)/C=C/c2cccnc2Nc2cc(OC)c(OC)c(OC)c2)cc1`, the growth is 47.4% in the assay with SK-MEL-2 melanoma; 61.9% in the assay on EKVX NSCLC; 8.5% (active) in the assay on SN12C renal; 51.1% with UO-31 renal; 44.9% with TK-10 renal; 16.4% with ACHN renal. Also, the growth in the assay with CAKI-1 renal is 32.2%; with CCRF-CEM leukemia, -16.5% (active); in the assay with MOLT-4 leukemia, 2.59% (active); in the assay with RPMI-8226 leukemia, -21.2% (active); with OVCAR-8 ovarian it was -0.898% (active); in the assay on OVCAR-5 ovarian it was 37.7%. In addition, the growth in the assay on OVCAR-4 ovarian is 39.8%; in the assay with SK-OV-3 ovarian it was 24.7%; in the assay with IGROV1 ovarian, 72%; in the assay with HS 578T breast it was 36.7%; in the assay on NCI/ADR-RES ovarian it was 4.44% (active).

Consider `CC[C@H]1OC(=O)[C@H](C)[C@@H](O[C@H]2C[C@@](C)(OC)[C@@H](O)[C@H](C)O2)[C@H](C)[C@@H](O[C@@H]2O[C@H](C)C[C@H](N(C)C)[C@H]2O)[C@](C)(O)C[C@H](C)CN(C)[C@H](C)[C@@H](O)[C@]1(C)O`, for which the growth in the assay with SK-MEL-2 melanoma is 117%; in the assay with EKVX NSCLC it was 86.5%; with SN12C renal, 93.9%; in the assay on UO-31 renal, 78.9%; in the assay with TK-10 renal, 103%; with ACHN renal, 96.5%. In addition, the growth in the assay with CAKI-1 renal is 96.6%; with CCRF-CEM leukemia, 120%; in the assay with MOLT-4 leukemia, 103%; in the assay with RPMI-8226 leukemia, 107%; in the assay with OVCAR-8 ovarian, 115%; in the assay with OVCAR-5 ovarian, 100%. Besides, the growth is 108% in the assay with OVCAR-4 ovarian; 97.4% with SK-OV-3 ovarian; 98.3% in the assay on IGROV1 ovarian; 96% in the assay on OVCAR-3 ovarian; -29.8% (active) in the assay on HS 578T breast; 95.2% in the assay with NCI/ADR-RES ovarian.

`Clc1ccc2c(NCCNc3nc(N4CCOCC4)nc4ccccc34)ccnc2c1`: the growth with SK-MEL-2 melanoma was -42.9% (active); in the assay with EKVX NSCLC, 31.1%; in the assay on SN12C renal, 0.0194% (active); with UO-31 renal, -89% (active); in the assay with TK-10 renal it was -88.6% (active); with ACHN renal it was -44.2% (active). The growth was -12.8% (active) in the assay with A498 renal; -8.56% (active) with CCRF-CEM leukemia; 11.7% with MOLT-4 leukemia; -23.5% (active) in the assay with SR leukemia; -37% (active) in the assay with RPMI-8226 leukemia; -25.8% (active) in the assay with OVCAR-8 ovarian. The growth in the assay on OVCAR-5 ovarian is 51.8%; with OVCAR-4 ovarian it was 3.78% (active); in the assay on SK-OV-3 ovarian it was -37.8% (active); with IGROV1 ovarian it was 48.8%; in the assay with OVCAR-3 ovarian, -75% (active); in the assay on HS 578T breast it was -13.9% (active). For the same compound, the growth with NCI/ADR-RES ovarian was 47.9%.

For `CCCCCC(=O)Oc1ccc(/C(=C(\C)c2ccc(OC)cc2)c2ccc(OCCN3CCCCC3)cc2)cc1`, the growth in the assay with SK-MEL-2 melanoma is 64.7%; in the assay with EKVX NSCLC, 58.5%; in the assay on SN12C renal, 73.8%; in the assay with UO-31 renal it was 56.2%; with TK-10 renal, 92.7%; in the assay on ACHN renal it was 74.4%. Besides, the growth was 92.3% in the assay on A498 renal; 56.7% in the assay on CCRF-CEM leukemia; 25.1% in the assay on MOLT-4 leukemia; -2% (active) in the assay on SR leukemia; 9.96% (active) in the assay with RPMI-8226 leukemia; 74.3% in the assay on OVCAR-8 ovarian. Also, the growth with OVCAR-5 ovarian is 82.2%; with OVCAR-4 ovarian, 54.5%; in the assay with SK-OV-3 ovarian, 68.2%; with IGROV1 ovarian, 79%; in the assay on OVCAR-3 ovarian it was 74.9%; in the assay with HS 578T breast it was 64.9%. In addition, the growth with NCI/ADR-RES ovarian was 71.2%.

For `N#Cc1c(N)n(CCNC(=O)c2ccccc2)c2nc3ccccc3nc12`, the growth was 90.3% in the assay on SK-MEL-2 melanoma; 123% in the assay on EKVX NSCLC; 120% in the assay on SN12C renal; 89.4% in the assay with UO-31 renal; 102% with TK-10 renal; 118% in the assay with ACHN renal. In addition, the growth with CAKI-1 renal is 115%; in the assay on CCRF-CEM leukemia it was 133%; with MOLT-4 leukemia, 44.7%; with RPMI-8226 leukemia it was 179%; with OVCAR-8 ovarian, 102%; in the assay with OVCAR-5 ovarian it was 79%. Further, the growth is 114% in the assay with OVCAR-4 ovarian; 120% in the assay with SK-OV-3 ovarian; 76.3% in the assay on IGROV1 ovarian; 81.9% in the assay with OVCAR-3 ovarian; 179% in the assay with HS 578T breast; 87.7% in the assay on NCI/ADR-RES ovarian.

With `Cc1cc(N2CCCC2)nc(NC2CCCC(Nc3ccnc4cc(Cl)ccc34)C2)n1` (stereo not drawn), the growth was -87.5% (active) with SK-MEL-2 melanoma; 11.1% in the assay with EKVX NSCLC; -49.4% (active) with SN12C renal; -93.3% (active) in the assay on UO-31 renal; -74.5% (active) with TK-10 renal; -98% (active) in the assay on ACHN renal. The growth is -18.4% (active) in the assay with A498 renal; -22.2% (active) in the assay with CCRF-CEM leukemia; -20.8% (active) in the assay with MOLT-4 leukemia; -56.6% (active) in the assay with SR leukemia; -55.6% (active) with RPMI-8226 leukemia; -69.8% (active) with OVCAR-8 ovarian. In addition, the growth in the assay on OVCAR-5 ovarian is -14.8% (active); in the assay with OVCAR-4 ovarian, 17.1%; in the assay with SK-OV-3 ovarian it was -29% (active); with IGROV1 ovarian it was -27.5% (active); with OVCAR-3 ovarian, -53.2% (active); in the assay on HS 578T breast it was -41.6% (active). In addition, the growth with NCI/ADR-RES ovarian is -10.1% (active).

On to `COc1cc2c(cc1OC)C(Sc1ccc(SC)cc1)c1c(nc(N)c(C#N)c1N)O2` (stereo not drawn), for which the growth with SK-MEL-2 melanoma is -63.7% (active); with EKVX NSCLC, -45.6% (active); in the assay on SN12C renal, -88% (active); in the assay with UO-31 renal, -99.7% (active); in the assay on TK-10 renal, -95.7% (active); with ACHN renal it was -86.4% (active). Further, the growth in the assay on A498 renal was -6.98% (active); with CCRF-CEM leukemia, -32.7% (active); in the assay on MOLT-4 leukemia it was -26.3% (active); in the assay on SR leukemia, -37.4% (active); in the assay on RPMI-8226 leukemia it was -37.9% (active); in the assay with OVCAR-8 ovarian, -90.6% (active). In addition, the growth with OVCAR-5 ovarian was -63.1% (active); with OVCAR-4 ovarian it was -94.8% (active); in the assay on SK-OV-3 ovarian, -85.1% (active); in the assay on IGROV1 ovarian, -68.9% (active); in the assay on OVCAR-3 ovarian it was -88.7% (active); in the assay on HS 578T breast, 4.87% (active). Further, the growth in the assay on NCI/ADR-RES ovarian is -23.2% (active).

Take `CSc1ccc(-c2ccccc(=O)c2O)cc1`: the growth in the assay with SK-MEL-2 melanoma is 15.2%; with EKVX NSCLC it was 11.5%; in the assay on SN12C renal, 11.9%; in the assay with UO-31 renal, -17.8% (active); in the assay with TK-10 renal it was 33.4%; with ACHN renal, 6.58% (active). Moreover, the growth in the assay on A498 renal is 36.2%; with CCRF-CEM leukemia, 3.72% (active); in the assay on MOLT-4 leukemia, 2.65% (active); with SR leukemia it was 5.18% (active); in the assay on RPMI-8226 leukemia it was 10.1%; in the assay with OVCAR-8 ovarian, 14.6%. For the same compound, the growth with OVCAR-5 ovarian is 52.9%; with OVCAR-4 ovarian it was 32.5%; in the assay on SK-OV-3 ovarian it was 11.8%; in the assay with IGROV1 ovarian, 12.7%; in the assay with OVCAR-3 ovarian it was 25.1%; in the assay on HS 578T breast, 56.4%. Besides, the growth in the assay on NCI/ADR-RES ovarian was 5.46% (active).
